From PubChem BioAssay
Rows were chosen to be rich in hits. Some 6.9% of all compounds tested hit in one or more screens of this group.
L3MBTL1 block: inhibitors of human L3MBTL1 | Q9Y468 | AlphaScreen L3MBTL1–H3K9me1 peptide binding | Potency, µM (titrated, usually from 57.1 µM), for the others: at the highest dose activity, negative = inhibition, usual class: inhibitors | 230,000 compounds, 0.66% hits | AID 485360; further: on the % scale 0 is the no-effect control and ±100 the full control effect; nearly all actives have a fitted effect of over 60% in size
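AlphaScreen proximity signal between nickel-chelate acceptor and streptavidin donor beads (final 10 ug/mL) reports binding of 50 nM L3MBTL1 to 75 nM biotin-H3 K9me1 peptide; complex incubated with compounds 30 min at room temperature; cefsulodin titration as control.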
HP1b binding inh: HP1-beta chromodomain-methylated histone interaction inhibition; 390,000 compounds, 0.56% hits; Potency, µM (highest dose often 114 µM), for inactives: at the highest dose activity change, negative = inhibition, actives largely listed as inhibitors; P83916; AlphaScreen HP1-beta / biotin-H3K9me3 peptide binding; further: nearly all actives have a fitted effect of over 70% in size
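Compound inhibition of the preformed complex between 50 nM HP1-beta and 50 nM biotinylated H3K9me3 peptide was read by AlphaScreen. Buffer was PBS pH 7.4 with 0.01% Tween-20. Incubations ran 30 min at room temperature, with 10 ug/mL donor/acceptor beads.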
BAZ2B inh: blocks human BAZ2B; AlphaScreen BAZ2B-H3K14Ac peptide displacement; Potency, µM (series often up to 114 µM), for the others: at the highest dose activity change, negative = inhibition, usual class: inhibitors; 360,000 compounds, 4.4% hits; further: on the % scale 0 is the no-effect control and ±100 the full control effect; nearly all actives have a fitted effect of over 60% in size
Target sequence (Q9UIF8 whole entry, looked up): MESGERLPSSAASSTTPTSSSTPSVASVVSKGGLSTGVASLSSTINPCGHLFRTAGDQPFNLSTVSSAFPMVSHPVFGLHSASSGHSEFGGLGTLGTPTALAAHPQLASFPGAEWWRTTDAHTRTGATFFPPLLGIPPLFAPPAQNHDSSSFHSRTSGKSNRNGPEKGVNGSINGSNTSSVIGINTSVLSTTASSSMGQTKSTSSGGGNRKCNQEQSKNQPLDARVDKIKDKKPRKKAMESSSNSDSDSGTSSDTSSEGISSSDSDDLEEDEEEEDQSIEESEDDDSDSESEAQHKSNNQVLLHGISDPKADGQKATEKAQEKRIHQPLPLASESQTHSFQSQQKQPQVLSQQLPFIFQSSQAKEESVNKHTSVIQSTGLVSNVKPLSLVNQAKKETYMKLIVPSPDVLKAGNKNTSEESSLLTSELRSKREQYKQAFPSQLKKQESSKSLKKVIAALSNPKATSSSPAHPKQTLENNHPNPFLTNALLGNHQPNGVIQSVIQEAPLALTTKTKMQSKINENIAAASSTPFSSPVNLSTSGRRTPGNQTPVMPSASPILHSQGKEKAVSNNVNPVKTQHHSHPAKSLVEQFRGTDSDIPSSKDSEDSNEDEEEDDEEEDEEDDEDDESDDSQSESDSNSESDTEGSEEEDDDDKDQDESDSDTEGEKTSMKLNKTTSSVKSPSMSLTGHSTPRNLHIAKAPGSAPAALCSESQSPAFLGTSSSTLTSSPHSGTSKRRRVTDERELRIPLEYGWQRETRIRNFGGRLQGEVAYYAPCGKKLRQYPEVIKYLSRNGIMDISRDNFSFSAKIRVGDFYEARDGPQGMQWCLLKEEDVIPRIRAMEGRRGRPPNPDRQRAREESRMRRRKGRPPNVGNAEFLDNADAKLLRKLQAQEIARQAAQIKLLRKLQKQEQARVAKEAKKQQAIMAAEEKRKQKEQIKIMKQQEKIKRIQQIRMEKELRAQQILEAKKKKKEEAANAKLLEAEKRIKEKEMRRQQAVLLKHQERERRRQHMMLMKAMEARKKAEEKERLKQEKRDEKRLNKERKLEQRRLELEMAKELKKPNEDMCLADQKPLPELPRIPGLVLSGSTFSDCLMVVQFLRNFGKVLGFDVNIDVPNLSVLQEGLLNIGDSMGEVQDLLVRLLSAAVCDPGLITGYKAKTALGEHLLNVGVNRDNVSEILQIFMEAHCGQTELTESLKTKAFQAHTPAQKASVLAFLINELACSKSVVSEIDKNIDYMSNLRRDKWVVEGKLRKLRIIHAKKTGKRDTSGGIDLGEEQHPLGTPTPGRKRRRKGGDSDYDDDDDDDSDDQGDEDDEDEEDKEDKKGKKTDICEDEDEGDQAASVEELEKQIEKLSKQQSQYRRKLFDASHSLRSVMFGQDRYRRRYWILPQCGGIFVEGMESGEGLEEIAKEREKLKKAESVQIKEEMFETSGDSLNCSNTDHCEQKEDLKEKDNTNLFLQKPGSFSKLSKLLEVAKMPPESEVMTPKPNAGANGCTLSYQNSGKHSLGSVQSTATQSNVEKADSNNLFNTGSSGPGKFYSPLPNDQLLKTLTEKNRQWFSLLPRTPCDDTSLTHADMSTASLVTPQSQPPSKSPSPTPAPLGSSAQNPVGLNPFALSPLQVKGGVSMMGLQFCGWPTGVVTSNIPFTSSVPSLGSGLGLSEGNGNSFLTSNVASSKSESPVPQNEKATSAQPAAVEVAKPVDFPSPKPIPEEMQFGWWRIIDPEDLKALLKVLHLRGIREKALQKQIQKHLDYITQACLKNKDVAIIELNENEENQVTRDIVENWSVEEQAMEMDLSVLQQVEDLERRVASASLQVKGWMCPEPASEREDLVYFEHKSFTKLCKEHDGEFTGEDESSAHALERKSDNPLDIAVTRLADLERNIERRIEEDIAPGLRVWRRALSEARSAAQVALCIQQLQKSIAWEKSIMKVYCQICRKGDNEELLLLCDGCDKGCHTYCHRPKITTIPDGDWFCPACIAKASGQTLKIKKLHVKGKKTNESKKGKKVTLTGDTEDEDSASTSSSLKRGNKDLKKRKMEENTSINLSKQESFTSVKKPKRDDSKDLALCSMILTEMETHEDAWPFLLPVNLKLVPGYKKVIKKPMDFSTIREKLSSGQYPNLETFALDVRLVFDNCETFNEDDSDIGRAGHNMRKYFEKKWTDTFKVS
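Multi-concentration screen (max 110 uM) measuring displacement of acetylated histone H3 peptide from BAZ2B by AlphaScreen, using 50 nM protein, 50 nM peptide and 10 ug/mL streptavidin donor plus Ni-chelate acceptor beads.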
JMJD2A Tudor: blocks the human JMJD2A Tudor domain. 390,000 compounds, 4.4% hits. AlphaScreen JMJD2A-Tudor / H3K4me3 peptide binding. Potency, µM (highest dose often 114 µM), for the others: at the highest dose activity change, negative = inhibition, most hits filed as inhibitors; further: on the % scale 0 is the no-effect control and ±100 the full control effect; nearly all actives have a fitted effect of over 50% in size
PLK1 PBD block: blocks phosphopeptide binding to human PLK1 polo-box domain; Plk1 PBD binding of FITC phosphopeptide, fluorescence polarization; Potency, µM, without a hit: max response, negative = inhibition, actives largely listed as inhibitors; 360,000 compounds, 2.8% hits; further: series mostly up to about 57 µM; on the % scale 0 is the no-effect control and ±100 the full control effect; nearly all actives have a fitted effect of over 65% in size
VDR inh: vitamin D3 receptor (human) inhibition; VDR-SRC2-3 peptide fluorescence polarization, 2 h; P11473; Potency, µM, for the others: max response, negative = inhibition, usual class: inhibitors; 400,000 compounds, 0.93% hits; further: on the % scale 0 is the no-effect control and ±100 the full control effect
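Two reagent solutions held at 4 deg C in the dark were dispensed, compounds pinned at 23 nl, and the mixture incubated 2 h at room temperature. Read-out: fluorescence polarization of VDR–SRC2-3 peptide binding.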
* hit, by the source's call; u = inconclusive; x = no result shown; [ ] = dose if it differs, or a comment. The call rests on the fitted dose curve; in most records, active means well fitted curve in the direction sought with a large enough effect; inconclusive means small, poorly fitted or top-dose-only effect, or another doubt; inactive means no such curve, though single readings can be large; an effect the other way counts as inactive or inconclusive. Potency means the concentration at half of the fitted maximal effect.

SMILES	L3MBTL1 block	HP1b binding inh	BAZ2B inh	JMJD2A Tudor	PLK1 PBD block	VDR inh
COc1ccccc1CN1CCCC(C(=O)N(C)Cc2ccccc2)C1 (centres undefined)	-4%	u	0%	3.2µM*	3%	-14%
C=C(C)C(=O)Nc1cccc(C2=NOC3(C2)C[C@@H](C(N)=O)N(C(=O)/C=C/CC)C3)c1 (some centres undefined)	x	10µM*	7.1µM*	10µM*	u	-14%
C#CCOCCOCCOCCNc1nc(N2CCN(C(=O)[C@H](CCC(=O)O)n3cc(C(N)CC(C)C)nn3)CC2)nc(N2CCN(C(=O)[C@H](Cc3cc4ccccc4[nH]3)n3cc(C(N)CC(C)C)nn3)CC2)n1 (some centres undefined)	-22%	12%	50µM*	u	-5%	5%
Cc1ccc(N2C(=O)C(CN3CCCC3)C2c2ccccc2)cc1 (centres undefined)	u	-12%	-25%	-30%	-20%	2%
CCOC(=O)c1c(C)n(-c2ccccc2)c2ccc(OC(=O)c3ccc(OCC)c(OCC)c3)cc12	x	70%	-12%	-33%	x	-26%
Cc1cc(-c2nnc(CCC(=O)NCc3ccc(OC(F)(F)F)cc3)o2)no1	x	39%	-10%[57.1 µM]	11%	1%	-9%
O=C(CCC(=O)Nc1ccc(F)cc1)N/N=C/c1ccncc1	x	4%	x	3.5µM*	-6%	-20%
O=C(CCn1ccc2cc(S(=O)(=O)N3CCCC3)ccc21)NCc1cccc(F)c1	x	5%	-19%	u	7.5µM*	u
COCCN=c1scc(-c2cccs2)n1/N=C/c1ccc(O)c(O)c1O	u	u	35µM*	8.9µM*	7.5µM*	-29%
C/C=C\C=C\C(=O)N1CC2(CC(c3cccc(NC(=O)CC(c4ccccc4)c4ccccc4)c3)=NO2)C[C@H]1C(N)=O (some centres undefined)	x	-5%	u	u	34µM*	u
O=c1c(C=Nc2ccc(Cl)cc2)c[nH]n1-c1cccc(Cl)n1	6%	18%	-6%	25µM*	-18%	-6%
CN(C)CCN(C(=O)c1cccc(Cl)c1)c1nc2c(Cl)cccc2s1	8%	-11%	2%	u	0%	-17%
CCC(C(=O)NC(C)(C)C)N(C(=O)Cn1nnc(-c2ccccc2F)n1)c1cccc2c1CCCC2 (centres undefined)	-2%	3%	5%	-22%	-7%	-1%
CC(=O)NCCNc1nc(-c2c(C)noc2C)nc2ccccc12	x	x	x	x	x	-19%
CCc1nc2ccc(C(=O)N(C)CC(=O)Nc3ccc(F)c(F)c3F)cc2nc1CC	0%	23%	11%	-16%	-8%	-21%
Cc1ccc(C(=O)CC(SCC(=O)O)c2ccc([N+](=O)[O-])cc2)cc1 (centres undefined)	-9%	50µM*	u	u	-3%	u
O=C(COC(=O)c1ccccc1Br)NCCC1=CCCCC1	9%	36%	1%	23%	-12%	-15%
CCOC(=O)N1CCN(Cc2nc3cc(NC(=O)c4ccc(F)cc4)ccc3n2C(C)C)CC1	x	37%	-26%	-22%	x	2%
C[C@H](CO)N1C[C@H](C)[C@@H](CN(C)C(=O)NC2CCCCC2)Oc2c(NC(=O)Nc3ccc(C(F)(F)F)cc3)cccc2C1=O	1%	64%	x	-15%	-1%	12%
Cn1cc([N+](=O)[O-])c(C(=O)Nc2ccc(-c3nc4ccccc4[nH]3)cc2)n1	5%	12%	u	56µM*	-7%	-14%
Cn1c(=O)c2[nH]c(SCCN3CCOCC3)nc2n(C)c1=S	x	5%[57 µM]	x	16µM*	27µM*	28µM*
Clc1ccccc1CN1CCN(c2ncccn2)CC1	-6%	u	u	1µM*	-4%	-14%
CNc1nc(NC)c2cn[nH]c2n1	x	26%	x	-2%	1%	-2%
N#C/C(=N\Nc1cccc(Cl)c1)C(=O)c1ccccc1	-8%	u	45µM*	u	u	-16%
Cc1ccc(S(=O)(=O)Nc2ccc3c(c2)c(C(=O)OC(C)C)c(C)n3S(=O)(=O)c2ccc(C)cc2)cc1	x	34%	-18%	-21%	x	5%
SMILES	L3MBTL1 block	HP1b binding inh	BAZ2B inh	JMJD2A Tudor	PLK1 PBD block	VDR inh
CCOC(=O)c1cc(C)n(CC2CCC(C(=O)Nc3cccc(C(C)=O)c3)CC2)c1C (centres undefined)	x	14%	-28%	-7%	x	-8%
Cn1cccc1/C=C1\SC(=S)N(NC(=O)c2ccccc2O)C1=O	-17%	u	32µM*	u	26%	-6%
Cc1ccccc1S(=O)(=O)N1[C@@H](c2ccc(Cl)cc2)C(C(=O)O)=CC[C@H]1c1ccc(Cl)cc1	-1%	28%	x	-20%	30µM*	u
Cc1ccc2c(C)c(C(=O)N(Cc3ccc(N(C)C)cc3)Cc3ccco3)oc2c1C	x	-25%	10µM*	18µM*	x	15%
Cc1ccc2c(CC(=O)N3CCN(c4cccc(Cl)c4)CC3)coc2c1C	x	-1%	-35%	-24%	x	14%
O=C(O)C(Cc1c[nH]c2ccccc12)NS(=O)(=O)c1ccc(Br)cc1 (centres undefined)	x	u	-21%	28µM*	-7%	-2%
Cc1cc(C)c(S(=O)(=O)Nc2ccc(-c3ccc(N4CCCCCC4)nn3)cc2)c(C)c1	x	1%[57 µM]	-20%	-28%	x	8%
CCc1ccc(NC(=O)c2cc(C(C)=O)n3ccccc23)cc1	x	63%	0%	-5%	x	4%
Cc1ccc(Cc2nc3ccccc3[nH]2)cc1	x	13%	-5%	-7%	0%	3%
COc1cc(/C=N/n2cnnc2-n2nc(C)cc2C)cc([N+](=O)[O-])c1O	-6%	27%	-29%	-13%	-2%	-26%
COc1ccccc1N1C(C)=CC(=C(C#N)c2nc3ccccc3s2)C=C1C	19%	67%	29%	20%	u	2%
O=C1CCc2cc([S+](=O)([O-])NC3CCOCC3)ccc2N1	x	x	x	-16%	x	x
CC(NCCCOc1cccc2ccccc12)c1ccccc1 (centres undefined)	-2%	u	u	22µM*	6%	-16%
O=C(C1CCCO1)N1CCN(c2ccccn2)CC1 (centres undefined)	-1%	39%	3%	-9%	-7%	11%
CCc1nn(CC(=O)NC(C)CCc2ccccc2)c(=O)c2cc3occc3n12 (centres undefined)	x	-2%	-17%	45µM*	24µM*	u
COc1ccc(CNC(=O)c2nc(Cn3nc(C)c(Br)c3C)no2)cc1OC	x	30%	-15%	-6%	x	-16%
CS(=O)(=O)NCCSc1cc(C(F)(F)F)nc2ccccc12	-15%	12%	-28%	-2%	-2%	4%
COC(=O)c1ccccc1NC(=O)CNCCc1ccc(OC)c(OC)c1	x	-34%	20µM*	25µM*	-12%	3%
COc1ccc(-n2nc3c(N4CCCC(C(=O)NCc5ccccc5C)C4)nnc(C)c3c2C)cc1 (centres undefined)	5%	33%	50µM*	-26%	x	21%
Cc1cc(C)nc(NC(=O)c2c(F)c(F)c(F)c(C(=O)Nc3cc(C)cc(C)n3)c2F)c1	x	46%	x	-15%	-13%	-13%
Cc1ccc(S(=O)(=O)N2[C@@H](c3ccc(Br)cc3)C(C(=O)O)=CC[C@H]2c2ccc(Cl)c(Cl)c2)cc1	-3%	41%	x	-33%	24µM*	u
O=C1NN(c2ccccc2)C(=O)/C1=C\c1cccn1-c1ccc(Cl)c([N+](=O)[O-])c1	x	-12%	-26%	u	u	-12%
O=C(c1ccc(-c2ccccc2Cl)o1)N1CCCCCCC1	x	u	x	116%	-1%	-17%
Cc1ccc(C(=O)/C=C/c2ccc(-c3ccccc3[N+](=O)[O-])o2)cc1	-19%	u	25µM*	u	-14%	-5%
